Data on 32 compounds can be found in PubChem BioAssay (NCATS).

Where “and” joins values, the source holds several entries; their conditions need not be identical. Identical values can stand only once. Records with an inconclusive call do not appear. More than one record can exist for a structure, and the calls need not agree. Calls of active or inactive are those of the source. Unless noted, calls come from the whole dose curve.

For assay [1], the target named is Androgen receptor (Homo sapiens) (UniProt P10275). The assay can be described thus: qHTS assay for small molecule agonists of androgen receptor signaling (AID 588515; active = well fitted curve in the direction sought with a large enough effect in the signal ratio, with a control signal flat; the % refers to the signal ratio; note: % is set by controls: 0 for no effect and ±100 for the full control effect). As to conditions: AR-UAS-bla HEK293, beta-lactamase ratio, agonist 16 h; stronger effect = higher value. Put shortly: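 EC50 and efficacy came from Hill fits of titrations (up to 92 uM) normalized to 30 nM R1881 as 100% and DMSO as 0%. Compound exposure was 16 h at 37 C on AR-UAS-bla HEK293 cells, with a 405/460/530 nm CCF4 fluorescence read.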
Chain of Androgen receptor (Homo sapiens) (P10275 whole entry, looked up): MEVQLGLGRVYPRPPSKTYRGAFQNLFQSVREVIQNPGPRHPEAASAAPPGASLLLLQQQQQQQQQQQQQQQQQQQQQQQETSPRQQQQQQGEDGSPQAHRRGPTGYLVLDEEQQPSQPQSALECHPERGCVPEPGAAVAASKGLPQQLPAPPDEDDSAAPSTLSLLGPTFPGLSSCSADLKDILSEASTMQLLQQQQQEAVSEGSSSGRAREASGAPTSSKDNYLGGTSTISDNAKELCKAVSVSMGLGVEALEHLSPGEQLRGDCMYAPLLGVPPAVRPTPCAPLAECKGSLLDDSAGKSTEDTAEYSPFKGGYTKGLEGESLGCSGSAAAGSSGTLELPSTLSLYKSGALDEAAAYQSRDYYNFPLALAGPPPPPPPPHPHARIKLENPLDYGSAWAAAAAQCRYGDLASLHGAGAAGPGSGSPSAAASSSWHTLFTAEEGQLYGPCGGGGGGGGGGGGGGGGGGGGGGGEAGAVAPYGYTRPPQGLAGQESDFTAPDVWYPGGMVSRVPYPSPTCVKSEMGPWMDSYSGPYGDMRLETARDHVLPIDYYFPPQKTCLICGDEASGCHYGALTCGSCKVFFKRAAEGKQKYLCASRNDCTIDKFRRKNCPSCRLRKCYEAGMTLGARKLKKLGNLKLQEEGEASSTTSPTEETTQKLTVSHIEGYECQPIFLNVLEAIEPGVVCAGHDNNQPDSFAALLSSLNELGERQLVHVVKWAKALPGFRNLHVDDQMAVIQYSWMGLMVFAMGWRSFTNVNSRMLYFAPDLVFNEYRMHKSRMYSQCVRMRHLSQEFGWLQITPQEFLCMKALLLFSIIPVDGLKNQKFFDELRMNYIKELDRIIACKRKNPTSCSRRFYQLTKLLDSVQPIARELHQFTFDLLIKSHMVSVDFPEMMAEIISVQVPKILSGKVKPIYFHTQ
(Quantitative high-throughput screening tests each substance at several concentrations.)

Assay [2] is described as follows: qHTS assay for small molecule activators of the human pregnane X receptor (PXR) signaling pathway (AID 720659; call rule not given here; note: 0% is about no effect). As to conditions: DPX-2 HepG2 CYP3A4-luciferase, 24 h; series mostly up to 92.3 µM.
Assay [3] concerns the target Glucocorticoid receptor (Homo sapiens) (UniProt P04150). The assay can be described thus: qHTS assay for small molecule antagonists of glucocorticoid receptor signaling (AID 588533; active = well fitted inhibition curve with a large enough effect in the signal ratio, with a control signal flat, not every such curve was filed as active; the % refers to the signal ratio;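 note: cells stimulated with 2 nM dexamethasone as agonist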; note: potency is the fitted concentration of half-maximal effect). As to conditions: HeLa MMTV-bla, GRE beta-lactamase ratio, antagonist mode, 18 h; series mostly up to 76.8 µM. Put shortly: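 Antagonist-mode qHTS: compound titrations added to GRE-bla HeLa cells, then dexamethasone 2 nM final; 18 h, 37 C. CCF4 FRET fluorescence normalized to dexamethasone and DMSO; IC50 from Hill fit.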

The nature of assay [4]: qHTS assay for small molecule antagonists of peroxisome proliferator-activated receptor delta signaling (AID 588535; active = well fitted inhibition curve with a large enough effect in the signal ratio, with a control signal flat, not every such curve was filed as active; the % refers to the signal ratio;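 for max response: cells co-treated with a PPAR-delta agonist as stimulator during compound exposure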). Conditions: HEK293T PPARd-UAS-bla, beta-lactamase FRET ratio, 18 h; 460 nm channel. Put shortly:
(§1)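 Antagonist-mode beta-lactamase reporter (GeneBLAzer PPAR-delta-UAS-bla) in HEK293T cells, 2% charcoal/dextran FBS, 4000 cells/well. Compound titrations, 18 h at 37 C; CCF4 ratio read, IC50 and efficacy from Hill fits.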

Assay [5] concerns the target Peroxisome proliferator-activated receptor delta (Homo sapiens) (UniProt Q03181). The description is as above. As to conditions: HEK293T PPARd-UAS-bla, beta-lactamase FRET ratio, 18 h; series mostly up to 76.7 µM. Put shortly:
as §1

The target of assay [6] is Peroxisome proliferator-activated receptor gamma (Homo sapiens) (UniProt P37231). Put plainly: qHTS assay for small molecule agonists of peroxisome proliferator-activated receptor gamma signaling (AID 588536; active = well fitted curve in the direction sought with a large enough effect in the signal ratio, with a control signal flat, not every such curve was filed as active; the % refers to the signal ratio;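 note: 0% = DMSO basal wells and 100% = rosiglitazone at 2 µM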). Conditions: HEK293 PPARg-UAS-bla, beta-lactamase ratio, 16 h; series mostly up to 76.7 µM. Put shortly: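 GeneBLAzer PPAR-gamma-UAS-bla HEK293 cells in 1% charcoal/dextran-treated FBS medium were treated 16 h at 37 C with compounds. Beta-lactamase activity was read by CCF4 ratio (460/530 nm). Response was normalized to 2 uM rosiglitazone (100%) and DMSO, then Hill-fitted for EC50 and efficacy.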
Chain of Peroxisome proliferator-activated receptor gamma (Homo sapiens) (P37231 whole entry, looked up): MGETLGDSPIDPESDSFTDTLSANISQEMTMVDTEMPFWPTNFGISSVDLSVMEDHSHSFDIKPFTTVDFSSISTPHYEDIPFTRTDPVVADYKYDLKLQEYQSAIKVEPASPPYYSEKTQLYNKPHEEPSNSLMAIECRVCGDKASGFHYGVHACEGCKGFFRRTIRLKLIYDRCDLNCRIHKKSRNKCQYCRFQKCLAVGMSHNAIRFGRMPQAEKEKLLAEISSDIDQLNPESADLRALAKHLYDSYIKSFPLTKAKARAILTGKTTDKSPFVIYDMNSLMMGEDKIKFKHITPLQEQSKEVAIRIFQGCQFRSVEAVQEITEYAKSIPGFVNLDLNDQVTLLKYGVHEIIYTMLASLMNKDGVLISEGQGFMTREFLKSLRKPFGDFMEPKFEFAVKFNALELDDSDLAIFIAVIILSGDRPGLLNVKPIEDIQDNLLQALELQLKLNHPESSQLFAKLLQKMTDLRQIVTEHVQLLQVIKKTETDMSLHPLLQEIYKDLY

A short description of assay [7]: qHTS assay for small molecule agonists of retinoid X receptor alpha signaling (AID 588544).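 For activation: 0% = DMSO basal wells and 100% = reference agonist.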 Note: potency is the fitted concentration of half-maximal effect. As to conditions: HEK293T RXRa-UAS-bla, beta-lactamase reporter, 18 h; 530 nm emission.
For assay [8], the target named is Retinoic acid receptor RXR-alpha (Homo sapiens) (UniProt P19793). The description is as above. Conditions: HEK293T RXRa-UAS-bla, beta-lactamase reporter, 18 h; series mostly up to 76.7 µM.
Chain of Retinoic acid receptor RXR-alpha (Homo sapiens) (P19793 whole entry, looked up): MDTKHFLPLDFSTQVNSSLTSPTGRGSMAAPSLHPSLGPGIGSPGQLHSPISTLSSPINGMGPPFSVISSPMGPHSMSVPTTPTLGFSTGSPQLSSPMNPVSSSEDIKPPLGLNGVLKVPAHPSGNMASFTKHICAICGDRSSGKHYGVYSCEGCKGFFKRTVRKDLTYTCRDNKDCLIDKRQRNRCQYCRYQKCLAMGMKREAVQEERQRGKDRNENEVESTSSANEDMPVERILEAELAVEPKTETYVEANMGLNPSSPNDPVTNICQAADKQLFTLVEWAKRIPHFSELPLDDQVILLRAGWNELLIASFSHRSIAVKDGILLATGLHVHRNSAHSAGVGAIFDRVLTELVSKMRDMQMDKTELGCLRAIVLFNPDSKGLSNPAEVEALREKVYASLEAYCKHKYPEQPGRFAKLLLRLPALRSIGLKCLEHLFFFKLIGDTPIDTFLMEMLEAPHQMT
For assay [9], the target named is Tumor necrosis factor (Homo sapiens) (UniProt P01375). The assay can be described thus: qHTS assay to identify small molecules that stimulate Tumor Necrosis Factor-alpha (TNF-alpha) secretion (AID 651757; active = well fitted curve in the direction sought with a large enough effect in the signal ratio; the % refers to the signal ratio; note: potency is the fitted concentration of half-maximal effect). As to conditions: Human cells, HTRF 665/615 ratio; series mostly up to 92.2 µM. Put shortly:
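THP-1 cells (3000/well) exposed to compounds 17 hrs at 37 C. Secreted TNF-alpha detected by HTRF with cryptate- and XL665-labeled anti-TNF-alpha antibodies after 3 hr at room temperature.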

Assay [10] has as its target Androgen receptor (Homo sapiens) (UniProt P10275). Put plainly: qHTS assay for small molecule antagonists of androgen receptor signaling (AID 588516; active = well fitted curve in the direction sought with a large enough effect in the signal ratio, with a control signal flat, not every such curve was filed as active; the % refers to the signal ratio; note: % is set by controls: 0 for no effect and ±100 for the full control effect). Conditions: AR-UAS-bla HEK293, beta-lactamase ratio, antagonist mode, 16 h; series mostly up to 76.8 µM. Put shortly: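 HEK293 AR-UAS-bla cells, 10% dialyzed FBS medium; cpd titration + R1881 10 nM final, 16 h 37 C; CCF4 2 h RT; FRET ratio; IC50/efficacy via Hill fit.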

For assay [11], the target named is Peroxisome proliferator-activated receptor gamma (Homo sapiens) (UniProt P37231). The assay can be described thus: qHTS assay for small molecule antagonists of peroxisome proliferator-activated receptor gamma signaling (AID 588537; active = well fitted inhibition curve with a large enough effect in the signal ratio, with a control signal flat, not every such curve was filed as active; the % refers to the signal ratio; note: potency is the fitted concentration of half-maximal effect). As to conditions: HEK293 PPARg-UAS-bla, beta-lactamase ratio, antagonist mode; series mostly up to 76.8 µM. Put shortly: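 PPARγ-UAS-bla HEK293 cells (3000/well) in 1% charcoal/dextran-stripped FBS are treated with compound, then stimulated with 50 nM rosiglitazone for 16 h at 37 °C. Read-out is CCF4 β-lactamase fluorescence after 2 h at RT. IC50 comes from Hill fits normalised to rosiglitazone and DMSO.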

Chain of Glucocorticoid receptor (Homo sapiens) (P04150 whole entry, looked up): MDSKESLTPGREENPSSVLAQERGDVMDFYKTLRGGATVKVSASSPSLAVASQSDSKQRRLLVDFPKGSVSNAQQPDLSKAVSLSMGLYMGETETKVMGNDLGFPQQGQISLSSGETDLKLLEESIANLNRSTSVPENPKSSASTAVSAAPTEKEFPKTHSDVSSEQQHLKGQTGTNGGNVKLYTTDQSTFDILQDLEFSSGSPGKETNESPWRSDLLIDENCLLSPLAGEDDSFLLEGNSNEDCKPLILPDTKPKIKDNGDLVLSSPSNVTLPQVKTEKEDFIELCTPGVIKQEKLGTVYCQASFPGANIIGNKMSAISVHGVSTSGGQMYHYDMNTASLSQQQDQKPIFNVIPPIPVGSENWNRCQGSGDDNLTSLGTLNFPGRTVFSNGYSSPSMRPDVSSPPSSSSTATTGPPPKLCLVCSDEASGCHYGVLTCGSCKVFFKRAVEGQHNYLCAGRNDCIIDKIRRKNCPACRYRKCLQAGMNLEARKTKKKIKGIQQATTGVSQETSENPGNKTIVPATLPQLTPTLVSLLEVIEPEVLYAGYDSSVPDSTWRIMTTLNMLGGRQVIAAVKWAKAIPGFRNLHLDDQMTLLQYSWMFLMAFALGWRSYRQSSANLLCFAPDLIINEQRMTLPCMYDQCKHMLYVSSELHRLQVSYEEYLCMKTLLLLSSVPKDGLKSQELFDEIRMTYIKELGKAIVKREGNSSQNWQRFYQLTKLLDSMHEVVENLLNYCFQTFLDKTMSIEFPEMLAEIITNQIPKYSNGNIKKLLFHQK
Chain of Peroxisome proliferator-activated receptor delta (Homo sapiens) (Q03181 whole entry, looked up): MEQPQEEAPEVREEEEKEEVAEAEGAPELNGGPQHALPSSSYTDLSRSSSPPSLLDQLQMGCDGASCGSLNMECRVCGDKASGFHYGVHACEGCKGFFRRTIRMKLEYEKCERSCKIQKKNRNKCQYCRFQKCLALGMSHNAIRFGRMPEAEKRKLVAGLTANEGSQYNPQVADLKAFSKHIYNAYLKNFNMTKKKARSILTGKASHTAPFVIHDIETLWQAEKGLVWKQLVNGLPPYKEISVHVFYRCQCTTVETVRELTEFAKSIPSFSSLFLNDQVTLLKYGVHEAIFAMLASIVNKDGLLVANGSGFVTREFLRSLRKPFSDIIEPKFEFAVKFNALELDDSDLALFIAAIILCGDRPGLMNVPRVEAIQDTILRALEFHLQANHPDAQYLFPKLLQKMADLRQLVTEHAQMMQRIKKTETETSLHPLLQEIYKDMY
Chain of Tumor necrosis factor (Homo sapiens) (P01375 whole entry, looked up): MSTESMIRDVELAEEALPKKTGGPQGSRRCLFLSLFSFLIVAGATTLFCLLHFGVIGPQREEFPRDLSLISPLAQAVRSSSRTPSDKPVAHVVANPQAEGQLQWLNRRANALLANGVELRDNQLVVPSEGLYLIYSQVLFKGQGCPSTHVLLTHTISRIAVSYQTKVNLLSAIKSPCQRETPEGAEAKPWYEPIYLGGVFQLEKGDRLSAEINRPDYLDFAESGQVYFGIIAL

In the case of `CCCCCCCCCCCCC1=C(OC(C)=O)C(=O)c2ccccc2C1=O`, the activation in assay [1] was -4.72% (inactive). The call in [2] was inactive.

For the compound `CCNc1nc(NC(C)C)nc(OC)n1`, the Potency entry in assay [3], in assay [5], in [6] and in assay [8] was “inactive” in each case. Also, the max response was 24.4% in [4] and -5.81% in [7]. The outcome in assay [2] was inactive.

Regarding `CCC(C)c1ccc(O)cc1` (centres undefined), the Potency entry in [8] was “inactive”. Also, the outcome in assay [2] was inactive.

As to `c1ccc2c(c1)c1cccc3ccc4cccc2c4c31`, the activation in [1] is 7.55% (inactive). In assay [9], the Potency is 29.8 µM (active).

Turning to `COP(=O)(OC)Oc1nc(Cl)c(Cl)cc1Cl`, the Potency result in assay [10], in [3] and in [8] was “inactive” in each case. The max response in assay [7] was 28.3%. The outcome in assay [2] was inactive.

As for `O=CNC(N1CCN(C(NC=O)C(Cl)(Cl)Cl)CC1)C(Cl)(Cl)Cl` (centres undefined), the activation in assay [1] was 14.6% (inactive). Besides, the Potency entry in assay [3], in [5], in assay [11] and in assay [8] was “inactive” in each case. The max response in assay [4] was 26.2%; in [7], -14.2%.

Regarding `COC(C)(C)CCC[C@H](C)C/C=C/C(C)=C/C(=O)OC(C)C`, the activation in [1] is -8.45% (inactive). Also, in assay [7], the max response stood at 10.5%. For the same compound, the Potency entry in assay [8] is “inactive”.

Consider `CC1COC(Cn2cncn2)(c2ccc(Oc3ccc(Cl)cc3)cc2Cl)O1` (centres undefined), for which the compound was called inactive in assay [2].

In the case of `CCS(=O)(=O)c1cccnc1S(=O)(=O)NC(=O)Nc1nc(OC)cc(OC)n1`, the Potency result in [3], in [5] and in [11] was “inactive” throughout. Besides, the max response in [4] was -45%.

For the compound `C=CC(=O)OCC(CC)(COC(=O)C=C)COC(=O)C=C`, the activation in assay [1] was -16.7% (inactive). The Potency in assay [3] was 44.7 µM (active).

Consider `CN/C(=N/[N+](=O)[O-])NCC1CCOC1` (centres undefined), for which the max response in [4] is 22.2%; in assay [7], -9.02%. Further, the Potency entry in assay [5] and in assay [8] was “inactive” in each case.

As for `C[C@H]1[C@H](c2ccc(Cl)cc2)SC(=O)N1C(=O)NC1CCCCC1`, the activation in [1] was -15.6% (inactive). The Potency result in assay [3] is “inactive”.

Turning to `CC(O)CN(CC(C)O)CC(C)O` (centres undefined), the Potency entry in assay [3] and in assay [5] was “inactive” in each case. In addition, in assay [4], the max response is -32.2%. Moreover, the result in assay [2] was inactive.

For the compound `FC(F)C(F)(F)OCC(Cn1cncn1)c1ccc(Cl)cc1Cl` (centres undefined), the Potency result in [3], in assay [6] and in assay [8] was “inactive” each time. For the same compound, in assay [7], the max response was 14%.

On to `CC(C)=C[C@@H]1[C@@H](C(=O)OCN2C(=O)C3=C(CCCC3)C2=O)C1(C)C`, for which, in [1], the activation is 0.858% (inactive).

With `CCNS(=O)(=O)C(F)(F)C(F)(F)C(F)(F)C(F)(F)C(F)(F)C(F)(F)C(F)(F)C(F)(F)F`, the activation in assay [1] was 7.01% (inactive). Moreover, the max response in assay [4] is -20.7%; in [7] it was -3.73%. Further, the Potency entry in [5], in [6], in assay [11] and in [8] was “inactive” throughout. Also, in assay [2], the compound was classed as inactive.

For the compound `CCCCCCCCCCCC#N`, the Potency entry in assay [3], in assay [5], in assay [6], in assay [11] and in assay [8] was “inactive” throughout. The results for the max response in assay [4] and in assay [7] were -15.4% and 7.65%, respectively. For the same compound, the result in assay [2] was inactive.

Consider `Cc1ccn2nc(S(=O)(=O)Nc3c(F)cccc3F)nc2n1`, for which the max response in [4] was 35.3%; in assay [7], -22%. In addition, the Potency entry in [5], in assay [6], in assay [11] and in [8] was “inactive” throughout. The compound was classed as inactive in assay [2].

`CO/N=C(/C1=NOCCO1)c1ccccc1Oc1ncnc(Oc2ccccc2Cl)c1F`: the Potency in assay [11] is 25.1 µM (active). Also, in assay [2], the result was inactive.

Regarding `O=[N+]([O-])c1ccc2ccc3cccc4ccc1c2c34`, the activation in assay [1] was -12% (inactive). Also, the Potency entry in assay [11] and in assay [8] was “inactive” each time. For the same compound, the max response in assay [7] came out at 19.4%. Further, the result in assay [2] was inactive.

On to `CC1(C)[C@H](C(=O)O[C@H](C#N)c2cccc(Oc3ccccc3)c2)[C@@H]1/C=C(\Cl)C(F)(F)F`, for which the Potency entry in [3], in [5] and in assay [8] was “inactive” in each case. The figures for the max response in [4] and in [7] were -6.46% and 9.43%, respectively.

Consider `CC(C)N1C(=O)N(c2ccccc2)CSC1=NC(C)(C)C`, for which the activation in assay [1] is -16.2% (inactive) and -14% (inactive). The max response in assay [4] is 43.5%; in assay [7] it was 15.4% and 12.1%. Moreover, the Potency entry in assay [5], in assay [11] and in [8] was “inactive” each time.

As to `CCCN(CCOc1c(Cl)cc(Cl)cc1Cl)C(=O)n1ccnc1`, the Potency result in [3], in assay [5] and in [6] was “inactive” in each case. Further, the max response in assay [4] was 26.8% and 55.9%. In addition, in [11], the Potency was 44.7 µM (active) and inactive.

As to `CCN(CC)C(=O)SCc1ccc(Cl)cc1`, the Potency result in assay [3], in assay [6], in assay [11] and in assay [8] was “inactive” each time. The max response in [7] worked out at 0.303%.

As for `CCOP(=O)(OCC)Oc1cc(C)nc(C(C)C)n1`, in assay [4], the max response stood at 22.9%. In addition, the Potency result in assay [5] and in [11] was “inactive” throughout. Moreover, in [2], the call was inactive.

`CCCOCC(=Nc1ccc(Cl)cc1C(F)(F)F)n1ccnc1`: the Potency entry in [3], in assay [5] and in [8] was “inactive” in each case. Also, the max response in assay [4] turned out to be 18.7%.

For the compound `O=[N+]([O-])c1ccc(Nc2ccccc2)cc1`, the Potency entry in [3] was “inactive”.

For `CCC[CH2][Sn]([CH2]CCC)([CH2]CCC)[CH2]CCC`, the Potency entry in [3], in assay [5] and in assay [11] was “inactive” throughout. The max response in assay [4] is 0.148%. Also, the compound was classed as inactive in [2].

As for `CC(Oc1cccc(Cl)c1)C(=O)O` (centres undefined), the Potency entry in assay [3], in [5], in assay [6], in assay [11] and in assay [8] was “inactive” each time. Also, the results for the max response in assay [4] and in assay [7] were 47.7% and -3.83%, respectively. In addition, the call in assay [2] was inactive.

`Brc1ccc(Br)cc1`: the Potency entry in assay [3], in [5], in [6], in assay [11] and in assay [8] was “inactive” each time. Moreover, the max response in assay [4] is -47.9%; in [7], 0.756%. In addition, the result in [2] was inactive.

Turning to `COC(=O)C(C)Oc1ccc(Oc2ccc(Cl)cc2Cl)cc1` (centres undefined), in assay [7], the max response amounted to 20.2%. Further, the Potency entry in assay [8] is “inactive”. For the same compound, the compound was called inactive in assay [2].

Turning to `N#Cc1cc(Br)c(O)c(Br)c1`, the Potency result in assay [3] and in [6] was “inactive” throughout. For the same compound, in [7], the max response was -9.28%. Further, the Potency in assay [8] was 15.8 µM (active). Moreover, the call in assay [2] was inactive.
